# Source: PubChem BioAssay (Broad Institute)
# Shown is part of a subset that was picked to be rich in hits.
# C diff HTS = C. difficile growth inhibition. hit rate 0.25% among 86,000. Clostridium difficile clinical isolate growth, OD600, 24 h; active compounds read low. growth activity, negative = inhibition, % at 16 µg/mL (by protocol);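 active means mean growth activity at or below -80% and every replicate also at or below -80%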;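 further: 0% = DMSO wells and -100% = levofloxacin 16 µg/mL wells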
# * marks the source's active call; other numbers are inactive results; ! = repeats disagree.
SMILES,C diff HTS
COc1ccc(C#Cc2ccc3c(c2)[C@@H]2[C@@H](CCN2Cc2nccs2)[C@@H](CO)N3)cc1,-2
O=C(C[C@@H]1CC[C@H](NC(=O)Nc2ccc3c(c2)OCO3)[C@H](CO)O1)NCc1ccc(F)cc1,2
COc1ccc(NC(=O)Nc2ccc3c(c2)C(=O)N([C@@H](C)CO)C[C@@H](C)[C@H](CN(C)Cc2ccc(C(F)(F)F)cc2)OCCCC[C@@H](C)O3)cc1,7
CCCNC(=O)C[C@H]1CC[C@H]2[C@@H](COC[C@@H](O)CN2CC2CCCCC2)O1,11
CC(C)CC#Cc1cnc2c(c1)C(=O)N([C@@H](C)CO)C[C@@H](C)[C@H](CN(C)C(=O)c1cnccn1)O2,-5
C[C@H]1CCCCO[C@@H](CN(C)C(=O)Cc2ccccc2)[C@@H](C)CN([C@@H](C)CO)C(=O)c2cc(NS(=O)(=O)c3cn(C)cn3)ccc2O1,3
Cc1ccc(-c2ccc(C3[C@@H]4CN(C(=O)Nc5ccc(C(F)(F)F)cc5)C[C@H]3N4)cc2)cc1 (some centres not stated),-92*!
N#Cc1cccc(-c2ccc(C3[C@H]4CNC[C@@H]3N4C(=O)Nc3ccc(F)cc3)cc2)c1 (some centres not stated),7
CN(C[C@@H]1N[C@H](CO)[C@H]1c1ccc(C2=CCCC2)cc1)C(=O)c1cccc(F)c1,8
COCCOC(=O)N1C(=O)[C@@]2(c3ccccc31)[C@H](C(=O)Nc1nc3ccccc3s1)[C@H]1C(=O)O[C@H](c3ccccc3)[C@H](c3ccccc3)N1[C@@H]2c1ccc(OCCO)cc1,-3
COc1ccc(NC(=O)N2C[C@@H]3N[C@H](C2)C3c2ccc(-c3cccc(F)c3)cc2)cc1 (some centres not stated),3
O=C(C[C@@H]1CC[C@H]2[C@@H](COC[C@H](O)CN2C(=O)Nc2ccc(C(F)(F)F)cc2)O1)NC1Cc2ccccc2C1,-8
COc1ccc(CN(C)C[C@H]2OCCCC[C@@H](C)Oc3ccc(NC(=O)Nc4ccc(C(F)(F)F)cc4)cc3C(=O)N([C@@H](C)CO)C[C@@H]2C)cc1,-101*
CC(C)(O)C#Cc1ccc([C@H]2[C@@H](CO)N3CCCCN(Cc4ccccc4F)C[C@@H]23)cc1,6
C[C@@H]1CN([C@@H](C)CO)S(=O)(=O)c2ccc(-c3ccncc3)cc2O[C@H]1CN(C)C(=O)CC1CC1,5
COc1ccc(NC(=O)Nc2ccc3c(c2)C(=O)N([C@H](C)CO)C[C@H](C)[C@H](CN(C)Cc2ccc(C(F)(F)F)cc2)OCCCC[C@@H](C)O3)cc1,12
C[C@H]1CN([C@@H](C)CO)S(=O)(=O)c2ccc(C#CC3(O)CCCC3)cc2O[C@H]1CN(C)C(=O)c1ccncc1,2
O=C(Cc1cccnc1)N1CC2(C1)[C@@H](c1ccccc1)[C@@H](CO)N2C(=O)C1CCC1,1
COc1cccc(-c2ccc(C3[C@@H]4CN(Cc5cccc(F)c5)C[C@H]3N4)cc2)c1 (some centres not stated),-99*
N#Cc1ccc(-c2ccc([C@@H]3[C@@H]4CN(C(=O)Nc5ccc6c(c5)OCO6)C[C@H]3N4)cc2)cc1,22
Cc1ccccc1S(=O)(=O)NCC[C@@H]1CC[C@@H](NC(=O)C2CCCCC2)[C@H](CO)O1,0
COc1cccc(S(=O)(=O)N2[C@@H]3CNC[C@H]2C3c2ccc(-c3ccccc3F)cc2)c1 (some centres not stated),51
COc1ccc(-c2ccc(C3[C@@H]4CN(Cc5ccccn5)C[C@H]3N4)cc2)cc1 (some centres not stated),-12
C[C@@H]1CN([C@H](C)CO)C(=O)c2cc(C#CCN(C)C)cnc2O[C@H]1CN(C)C(=O)CCN1CCCCC1,-1
N#Cc1ccc(-c2ccc3c(c2)[C@H]2[C@H](CCN2C(=O)c2ccncc2)[C@H](CO)N3)cc1,-80*
SMILES,C diff HTS
COc1ccc2c3c([nH]c2c1)[C@@H](CO)N(C(=O)Nc1ccc(F)cc1)CC31CN(S(=O)(=O)c2cccs2)C1,-95*
CC(C)(O)C#Cc1ccc([C@H]2[C@H]3CN(Cc4ccccc4F)CCCCN3[C@H]2CO)cc1,4
COc1ccc(-c2ccc(C3[C@H]4CNC[C@@H]3N4C(=O)Nc3ccc(F)cc3)cc2)cc1 (some centres not stated),49
COc1ccc(C#Cc2ccc3c(c2)O[C@@H](CN(C)C(=O)c2ccccn2)[C@@H](C)CN([C@H](C)CO)S3(=O)=O)cc1,-3
O=C(C[C@@H]1CC[C@H]2[C@@H](COC[C@@H](O)CN2C(=O)Nc2ccc(Cl)c(Cl)c2)O1)NC1CCC1,-102*!
Cc1ccc(-c2ccc(C3[C@H]4CNC[C@@H]3N4Cc3ccccc3F)cc2)cc1 (some centres not stated),17
COc1ccc(-c2ccc(C3[C@H]4CNC[C@@H]3N4C(=O)Nc3ccc(C(F)(F)F)cc3)cc2)cc1 (some centres not stated),-99*!
COc1cc(CN2CC3(CCN(S(=O)(=O)c4cccs4)CC3)c3c(n(C)c4cc(OC)ccc34)[C@@H]2CO)cc(OC)c1,10
C[C@@H]1CN([C@H](C)CO)C(=O)c2cc(NC(=O)Nc3ccc(C(F)(F)F)cc3)ccc2O[C@@H](C)CCCCO[C@@H]1CN(C)Cc1ccc2c(c1)OCO2,-42
O=C(NC[C@@H]1N[C@@H](CO)[C@H]1c1ccc(C2=CCCCC2)cc1)c1cccc(F)c1,-81*
C[C@H](NC(=O)C[C@@H]1C=C[C@@H](NC(=O)Cc2ccccn2)[C@@H](CO)O1)c1ccccc1,-2
Cc1noc(C)c1S(=O)(=O)N(C)C[C@@H]1OCCCC[C@H](C)Oc2ccc(NS(=O)(=O)c3cccs3)cc2C(=O)N([C@@H](C)CO)C[C@H]1C,0
CC=Cc1ccc2n(c1=O)C[C@H]1[C@H](CO)[C@@H](C(=O)N3CCCCC3)N(C(=O)CC)[C@@H]21 (mixture of isomers),1
COc1ccccc1CN1CC[C@H]2[C@H](CO)Nc3ccc(-c4cccc(F)c4)cc3[C@H]21,-2
CO[C@@H]1CN(C)C(=O)c2cc(NC(=O)Nc3ccc(Cl)cc3)ccc2OC[C@H](C)NC[C@@H]1C,-3
O=C(c1ccccc1)N1CC2(C1)[C@@H](c1ccccc1)[C@H](CO)N2C(=O)CC1CC1,0
COc1ccc(NC(=O)Nc2ccc3c(c2)C(=O)N([C@H](C)CO)C[C@H](C)[C@H](CN(C)C)OCCCC[C@H](C)O3)cc1,0
Cc1noc(C)c1NC(=O)Nc1ccc2c(c1)C(=O)N([C@@H](C)CO)C[C@H](C)[C@@H](CN(C)S(C)(=O)=O)OCCCC[C@H](C)O2,0
O=C(CC1CC1)N1CC(=O)N2[C@@H](CO)[C@H](c3ccc(C#Cc4ccccc4)cc3)[C@@H]2C1,-12
O=C(C[C@H]1CC[C@H]2[C@@H](COC[C@H](O)CN2C(=O)Nc2ccc(C(F)(F)F)cc2)O1)NCCc1ccncc1,-18
COc1ccccc1CN1CC[C@H]2[C@H](CO)Nc3ccc(C#Cc4ccccc4)cc3[C@H]21,-100*
COc1cc(CN2CC3(CN(S(=O)(=O)c4cccs4)C3)c3c(n(C)c4cc(OC)ccc34)[C@@H]2CO)cc(OC)c1,-87*
COc1ccc(CN(C)C[C@@H]2Oc3ccc(NS(C)(=O)=O)cc3CC(=O)N([C@H](C)CO)C[C@H]2C)cc1,-1
